Results as given in PubChem BioAssay (NCATS).
Values joined by “and” are separate entries in the source; they are usually repeats but may differ in a detail not shown here. Identical values can stand only once. Results filed as inconclusive are left out. Values without a mark were called inactive. Active and inactive are the calls of the source. Unless noted, the call rests on the fitted dose curve; in most records, active means well fitted curve in either direction with a large enough effect (not every such curve was filed as active); inconclusive means small, poorly fitted or top-dose-only effect, or another doubt; inactive means flat fitted curve, though single readings scatter.

target: Cytochrome P450 1A2 (Homo sapiens) (UniProt P05177); test: p450-cyp1a2 (AID 410; calls by dose curve; further: potency means the concentration at half of the fitted maximal effect;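 on activity change, negative = inhibition: -100% = full effect of reference inhibitor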); details: recombinant CYP1A2, luciferin-ME demethylation, luminescence; series mostly up to 25.6 µM; activity change, negative = inhibition: at the top concentration
Summary of the method: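 Human CYP1A2 (20nM) demethylated Luciferin-ME at its Km (100uM) in 100mM KPO4. After 10 min compound preincubation, NADPH regeneration ran the reaction 60 min at room temperature. Luciferin was read by luminescence, normalized to 57 uM furafylline.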

Sequence of Cytochrome P450 1A2 (Homo sapiens) (P05177 whole entry, looked up): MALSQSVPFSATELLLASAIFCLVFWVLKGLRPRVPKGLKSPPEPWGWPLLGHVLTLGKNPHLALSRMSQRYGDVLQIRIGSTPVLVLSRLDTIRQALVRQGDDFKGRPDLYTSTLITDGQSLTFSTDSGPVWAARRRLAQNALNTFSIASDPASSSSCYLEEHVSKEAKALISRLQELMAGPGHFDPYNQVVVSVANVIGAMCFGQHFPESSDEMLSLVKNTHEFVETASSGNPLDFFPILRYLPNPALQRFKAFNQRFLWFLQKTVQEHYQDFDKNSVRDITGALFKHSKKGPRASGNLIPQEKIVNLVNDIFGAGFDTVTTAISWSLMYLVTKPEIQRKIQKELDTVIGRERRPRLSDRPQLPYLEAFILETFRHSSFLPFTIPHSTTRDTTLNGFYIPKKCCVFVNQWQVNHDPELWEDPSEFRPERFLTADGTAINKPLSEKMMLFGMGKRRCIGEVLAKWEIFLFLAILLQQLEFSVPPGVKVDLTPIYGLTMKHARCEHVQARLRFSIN

Structure (SMILES)	Potency	activity change, negative = inhibition
COc1cccc2c1C(=O)c1c(O)c3c(c(O)c1C2=O)C[C@@](O)(C(C)=O)C[C@@H]3O[C@H]1C[C@H](N)[C@H](O)[C@H](C)O1	31.6 µM (active)	
CN(C(=O)CN(CCO)CC(=O)N(C)C(C)(C)Cc1ccccc1)C(C)(C)Cc1ccccc1		-10.5%
C1CCc2nnnn2CC1	inactive	
CC(O)(P(=O)(O)O)P(=O)(O)O		0%
CN(C)CC/C=C1\c2ccccc2Sc2ccc(Cl)cc21	1.58 µM (active) and 3.98 µM (active)	
COc1cc(NS(C)(=O)=O)ccc1Nc1c2ccccc2nc2ccccc12	7.94 µM (active)	

system: not listed separately; test: Cell Viability - BJ (AID 421; calls by dose curve;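 further: potency means the concentration at half of the fitted maximal effect; cells exposed to compound for 40 hours at 37 °C before readout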); details: BJ fibroblast viability, qHTS
Summary of the method: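 Quantitative HTS: ATP depletion in BJ cells after 40 hr compound exposure in complete culture medium, detected with CellTiter-Glo; AC50 from standard Hill fits.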

Structure (SMILES)	Potency
CC(=O)Oc1ccc(C(c2ccc(OC(C)=O)cc2)c2ccccn2)cc1	> 92 µM
Oc1ccc(O)cc1	> 92 µM
COc1cccc2c1C(=O)c1c(O)c3c(c(O)c1C2=O)C[C@@](O)(C(C)=O)C[C@@H]3O[C@H]1C[C@H](N)[C@H](O)[C@H](C)O1	4.61 µM (active)

system: not listed separately; test: Cell Viability - Jurkat (AID 426;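 active means dose-dependent loss of cell ATP signal giving a full or clear fitted curve, ranked by lower potency value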; further: potency means the concentration at half of the fitted maximal effect); details: qHTS
Summary of the method: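 Jurkat (clone E6-1, human T-cell leukemia) cells, 5000/well in complete medium, were exposed to compound for 40 hr at 37 °C. Viability was read as intracellular ATP by CellTiter-Glo luminescence; AC50 came from Hill fits of concentration-response data.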

Structure (SMILES)	Potency
Oc1ccc(Cl)cc1Sc1cc(Cl)ccc1O	56.7 µM (active)
C=C(CC)C(=O)c1ccc(OCC(=O)O)c(Cl)c1Cl	9.25 µM (active)
CC(=O)Oc1ccc(C(c2ccc(OC(C)=O)cc2)c2ccccn2)cc1	> 92 µM
Oc1ccc(O)cc1	4.41 µM (active)
COc1cccc2c1C(=O)c1c(O)c3c(c(O)c1C2=O)C[C@@](O)(C(C)=O)C[C@@H]3O[C@H]1C[C@H](N)[C@H](O)[C@H](C)O1	0.0218 µM (active)

system: not listed separately; test: Cell Viability - HepG2 (AID 433; calls by dose curve;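 further: potency means the concentration at half of the fitted maximal effect; potency for ATP loss meaning cytotoxicity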); details: qHTS
Summary of the method: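 ATP luminescence (CellTiter-Glo) after 40 h compound exposure, 37 °C, HepG2, 1500 cells/well, complete medium. Normalized: DMSO = basal, 100 uM tamoxifen = 100% inhibition. AC50 via standard Hill equation.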

Structure (SMILES)	Potency
CC(=O)Oc1ccc(C(c2ccc(OC(C)=O)cc2)c2ccccn2)cc1	> 92 µM
Oc1ccc(O)cc1	> 92 µM
COc1cccc2c1C(=O)c1c(O)c3c(c(O)c1C2=O)C[C@@](O)(C(C)=O)C[C@@H]3O[C@H]1C[C@H](N)[C@H](O)[C@H](C)O1	49.7 µM (active)

system: not listed separately; test: Cell Viability - MRC5 (AID 434; calls by dose curve;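 further: potency means the concentration at half of the fitted maximal effect; potency reflects cytotoxicity seen as loss of intracellular ATP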); details: MRC5 lung fibroblast viability, qHTS
Summary of the method: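 MRC5 normal human lung fibroblasts, 1500 cells/well, exposed to compound for 40 hr at 37 C. Cellular ATP was read by CellTiter-Glo luminescence; data normalized to DMSO and 100 uM tamoxifen, with AC50 from Hill fits.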

Structure (SMILES)	Potency
C=C(CC)C(=O)c1ccc(OCC(=O)O)c(Cl)c1Cl	> 92 µM
CC(=O)Oc1ccc(C(c2ccc(OC(C)=O)cc2)c2ccccn2)cc1	> 92 µM
Oc1ccc(O)cc1	> 92 µM
COc1cccc2c1C(=O)c1c(O)c3c(c(O)c1C2=O)C[C@@](O)(C(C)=O)C[C@@H]3O[C@H]1C[C@H](N)[C@H](O)[C@H](C)O1	19.5 µM (active)

system: not listed separately; test: Cell Viability - SK-N-SH (AID 435; calls by dose curve; further: potency means the concentration at half of the fitted maximal effect); details: SK-N-SH neuroblastoma cell viability qHTS
Summary of the method: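 CellTiter-Glo ATP luminescence, 20 min RT read; cells pre-plated 5 hr, compound 40 hr at 37 °C, 1500 cells/well, complete medium. Normalized DMSO = 0, 100 uM tamoxifen = 100% inhibition; Hill-fit AC50.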

Structure (SMILES)	Potency
C=C(CC)C(=O)c1ccc(OCC(=O)O)c(Cl)c1Cl	45.3 µM (active)
CC(=O)Oc1ccc(C(c2ccc(OC(C)=O)cc2)c2ccccn2)cc1	> 92 µM
COc1cccc2c1C(=O)c1c(O)c3c(c(O)c1C2=O)C[C@@](O)(C(C)=O)C[C@@H]3O[C@H]1C[C@H](N)[C@H](O)[C@H](C)O1	0.0141 µM (active)

system: not listed separately; test: NFAT Signaling Pathway (AID 444); details: Jurkat NFAT-bla M1, carbachol, beta-lactamase ratio, 5 h; at 7.69 µM (top of the series);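 further: carbachol stimulus at about its EC50 of 1 µM final; on the % scale 0 is the no-effect control and ±100 the full control effect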
Summary of the method: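 Jurkat cells with NFAT-driven β-lactamase reporter and co-expressed M1 receptor, stimulated with carbachol (final 1 uM, ~EC50), compound titration, 5 h at 37 °C. CCF4 loaded 1 h at RT; 460/530 nm ratio gave %activity and AC50.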

Structure (SMILES)	activity change, negative = inhibition
OC(CCN1CCCCC1)(c1ccccc1)c1ccccc1	-73.6% (active)
Cc1cc(N)c2cc(NC(=O)Nc3ccc4nc(C)cc(N)c4c3)ccc2n1	-11.7%
CNCCC=C1c2ccccc2CCc2ccccc21	-80.1% (active)

same assay, conditions: Jurkat NFAT-bla M1, carbachol, beta-lactamase ratio, 5 h; at 17.2 µM (top of the series)

Structure (SMILES)	activity change, negative = inhibition
C[C@H]1[C@H](NC(=O)/C(=N/OC(C)(C)C(=O)O)c2csc(N)n2)C(=O)N1S(=O)(=O)O (stereo in doubt)	3.56%
COc1cc(-c2ccc(=O)[nH]n2)ccc1OC(F)F	-13.5%
CCCCOc1cc(C(=O)NCCN(CC)CC)c2ccccc2n1	3.91% and -0.708% and -6.28%
Cc1c(N(C)CS(=O)(=O)O)c(=O)n(-c2ccccc2)n1C	-4.94%
C=C(CC)C(=O)c1ccc(OCC(=O)O)c(Cl)c1Cl	-133% (active)
OC(CCN1CCCCC1)(c1ccccc1)c1ccccc1	-42.4% (active) and -77.8% (active)
CC(=O)Oc1ccc(C(c2ccc(OC(C)=O)cc2)c2ccccn2)cc1	7.84% and -13.9%
CCCn1c(=O)[nH]c(=O)c2[nH]cnc21	-21.8%
Cc1cc(=O)n(-c2ccccc2)n1C	-2.45%
C[N+]1(CCCCC[N+]2(C)CCCC2)CCCC1	-12.7%
Oc1cc(O)c2c(c1)O[C@H](c1ccc(O)c(O)c1)[C@H](O)C2	-6.82% and 0.191%
CC(C)NC[C@@H](O)COc1cccc2ccccc12	5.75% and 5.85% and -11.9%
CNCCC=C1c2ccccc2CCc2ccccc21	-86.8% (active)
COc1cccc2c1C(=O)c1c(O)c3c(c(O)c1C2=O)C[C@@](O)(C(C)=O)C[C@@H]3O[C@H]1C[C@H](N)[C@H](O)[C@H](C)O1	-129% (active)
CN(C(=O)CN(CCO)CC(=O)N(C)C(C)(C)Cc1ccccc1)C(C)(C)Cc1ccccc1	-2.45%
C1CCc2nnnn2CC1	-9.11%
CC(O)(P(=O)(O)O)P(=O)(O)O	-2.6%
